AMA1 RON2 block: qHTS for Inhibitors of AMA1-RON; Towards Development of Antimalarial Drug Lead: Primary Screen. Plasmodium falciparum AMA1 (3D7) - RON2 peptide interaction. AlphaScreen AMA1-biotinylated RON2 peptide binding. Potency, µM (highest dose often 58.2 µM), for inactives: at the highest dose activity change, negative = inhibition, hits mostly inhibitors. hit rate 0.2% among 360,000. AID 720542, 2013;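 further: 0% = vehicle wells and -100% = peptide control; nearly all actives have a fitted effect of over 45% in size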
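AMA1 (3D7) with his tag at 25 nM final met compounds first, then biotinylated RON2 peptide at 25 nM; detection used donor plus acceptor beads, 10 µg/mL apiece, read by AlphaScreen after 30 min at room temperature.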
Sm TGR block: qHTS Assay for the Inhibitors of Schistosoma Mansoni Peroxiredoxins | AID 485364, 2010 | Potency, µM (doses to about 114 µM), without a hit: at the top dose activity change, negative = inhibition, actives largely listed as inhibitors | hit rate 3% among 360,000 | purified TGR, DTNB reduction, TNB absorbance 405 nm | Schistosoma mansoni thioredoxin glutathione reductase (TGR), Q962Y6; further: nearly all actives have a fitted effect of over 60% in size
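First, TGR (20 nM dispensed) and NADPH were mixed with compound. Second, a 15 min room-temperature incubation followed. Third, further NADPH and then DTNB were added to start the reaction. Finally, TNB absorbance was monitored kinetically.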
FMDV antiviral: High Throughput Screening for Foot and Mouth Disease Virus Antivirals; FMDV antiviral cell-based qHTS; Potency, µM (doses to about 57.9 µM), for the others: at the highest dose activity change, negative = inhibition, hits mostly inhibitors; hit rate 1.2% among 410,000; AID 1159524, 2015; calls by dose curve; tested in HEK293T cells; further: read-out not given here; nearly all actives have a fitted effect of over 45% in size
AmpC inh detg: qHTS Inhibitors of AmpC Beta-Lactamase (assay with detergent); AmpC hydrolysis of nitrocefin, absorbance 480 nm, 0.01% Triton; Potency, µM (titrated, usually from 114 µM), inactives show top-dose activity change, negative = inhibition, actives largely listed as inhibitors; hit rate 0.041% among 370,000;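 further: 0% = no-compound wells and -100% = no-enzyme wells; nearly all actives have a fitted effect of over 25% in size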
Target sequence (P00811 whole entry, looked up): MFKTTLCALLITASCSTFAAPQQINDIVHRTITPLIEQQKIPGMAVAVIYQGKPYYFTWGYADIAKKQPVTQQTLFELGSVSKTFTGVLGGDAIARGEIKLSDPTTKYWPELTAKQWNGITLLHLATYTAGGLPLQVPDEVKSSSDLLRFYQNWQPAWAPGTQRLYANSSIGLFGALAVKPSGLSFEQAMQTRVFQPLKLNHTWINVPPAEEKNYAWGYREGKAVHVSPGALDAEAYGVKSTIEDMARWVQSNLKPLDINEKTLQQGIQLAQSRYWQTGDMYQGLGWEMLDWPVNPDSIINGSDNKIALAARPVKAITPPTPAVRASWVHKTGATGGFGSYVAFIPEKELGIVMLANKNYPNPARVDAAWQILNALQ
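20 mM phosphate pH 7.0 + 0.01% (detergent screen) or 0.0001% Triton X-100; 5.3 nM AmpC reagent; cpd preinc 15 min RT; nitrocefin (800 uM stock) to start; A480 q20 s × 4 min; Activity was normalised to no-enzyme and no-compound control wells.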
AmpC no deterg: qHTS Inhibitors of AmpC Beta-Lactamase (assay without detergent). AmpC nitrocefin hydrolysis, absorbance 480 nm, 0.0001% Triton. Potency, µM (doses to about 57.1 µM), inactives show at the highest dose activity change, negative = inhibition, hits mostly inhibitors. hit rate 0.52% among 330,000. AID 485341, 2010;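 further: plate controls were no compound for no effect and no enzyme for full effect; nearly all actives have a fitted effect of over 20% in size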
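20 mM phosphate pH 7.0 + 0.01% (detergent screen) or 0.0001% Triton X-100; 5.3 nM AmpC reagent; cpd preinc 15 min RT; nitrocefin (800 uM stock) to start; A480 q20 s × 4 min; Activity was normalised to no-enzyme and no-compound control wells.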
An asterisk follows results filed as active; ? = inconclusive; nt = no result given; [ ] = dose if it differs, or a comment. In the library only some 4.1% were active in any assay of this set; here they are far more common. Unless noted, the call rests on the fitted dose curve; in most records, active means well fitted curve in the direction sought with a large enough effect; inconclusive means small, poorly fitted or top-dose-only effect, or another doubt; inactive means no such curve, though single readings can be large; an effect the other way counts as inactive or inconclusive. Unless noted, on the % scale 0 is the no-effect control and ±100 the full control effect; potency means the concentration at half of the fitted maximal effect.

SMILES | AMA1 RON2 block | Sm TGR block | FMDV antiviral | AmpC inh detg | AmpC no deterg
N#Cc1ccc(/C=C/C(=O)c2cccnc2)cc1 | -2% | 28µM* | 40µM* | -11% | -6%
COc1ccc(CCNc2cc(N3CCN(C(=O)c4ccccc4F)CC3)ccc2[N+](=O)[O-])cc1OC | -7% | -1% | 3.5µM* | 5% | -14%
COCCCNC(=O)c1ccc(Cn2c(=O)c3ccccc3n(Cc3c(C)cc(C)cc3C)c2=O)cc1 | nt | -1% | 14% | 2% | nt
CC(C)(C)c1ccc(C(=O)Nc2ccc3nc(SCC(=O)N4CCCC4)sc3c2)cc1 | nt | 15% | 10µM* | 19% | nt
O=C(NC(=S)Nc1ccccc1Br)C1CCCCC1 | 29% | nt | 14% | nt | -26%
Oc1ccc(C2C(c3ccccc3)=NN=C(c3ccc(Cl)cc3)N2O)c(O)c1 (stereo not drawn) | 6% | ? | 19% | ? | 25µM*
Cc1cc2cc(CNC(=O)c3ccc(Br)o3)ccc2n1C | -3% | 14µM* | 104% | -6% | 40%
CCCS(=O)(=O)c1nc(S(=O)(=O)c2ccc(C)cc2)c(NCc2ccccn2)s1 | 70% | 7.9µM* | 44% | -4% | -9%
Cc1ccsc1/C=N/NC(=S)NCCc1ccccc1 | 67% | 1% | -2% | -9% | 18µM*
CN(C)CCCN(C(=O)CCc1ccccc1)c1nc2c(F)cccc2s1 | -28% | 4% | -4% | 3% | 120%
CC1CN(CCOc2ccccc2C(C)C)CC(C)O1 (stereo not drawn) | 20µM* | 16% | -17% | -5% | 31%
Fc1ccccc1NC(=S)Nc1ccc(Br)cc1 | 30% | 50µM* | 22% | 0% | -22%
O=C(CCl)N1CCN(S(=O)(=O)Cc2ccccc2)CC1 | 0% | 16µM* | 28µM* | -2% | -15%
CSc1nnc2[nH]c(=O)cc(C)n12 | nt | 13% | -10% | 1% | nt
CCNC(=O)c1ccc(CSc2nc3cccnc3n2Cc2ccc(OC)cc2)cc1 | nt | 1% | -14% | 6% | nt
CO[C@@]1(NC(=O)CSCC#N)C(=O)N2C(C(=O)O)=C(CSc3nnnn3C)CS[C@@H]21 | 63% | -8% | -11% | 0% | -10%
Cn1ncc2c(N3CCC(Cc4ccccc4)CC3)ncnc21 | -1% | nt | 20µM* | 5% | 156%
COc1ccc(C2C(C#N)=C(N)Oc3n[nH]c(C)c32)cc1CSc1ccccn1 (stereo not drawn) | 22% | -12% | -22% | 0% | -39%
CCCc1nnc2n1N=C(c1ccc(C)cc1)CS2 | -8% | 45µM* | -10% | ? | 28%
C#CCOCCOCCOCCNc1nc(N2CCN(C(=O)CCCCCCCCCCNC(=O)[C@H]([C@@H](C)CC)n3cc(CCCCCN)nn3)CC2)nc(N2CCN(C(=O)CCCCCCCCCCNC(=O)[C@H](CO)n3cc(CCCCCN)nn3)CC2)n1 | -29% | ? | -2% | ? | 222%
Cc1cccc(C)c1Nc1c(-c2ccc(O)cc2)nc2sccn12 | nt | -33% | 0% | 8% | nt
CCOc1ccc(N(CC(=O)Nc2cccc(Cl)c2)S(=O)(=O)c2c(C)noc2C)cc1 | 11% | -1% | ? | ? | -27%
Cc1cc(C)nc(SCNC(=O)c2ccccc2)n1 | 75% | ? | -16% | 3% | 4%
O=C1c2ccccc2-c2onc3ccc(Oc4ccccc4)c1c23 | ? | 6.3µM* | ? | 2% | -12%
COc1ccccc1C(=O)Nc1cccc(C(=O)OCc2cc(=O)n3c4c(sc3n2)CCCC4)c1 | nt | 0% | -8% | 1% | nt
Cc1ccccc1NC(=S)c1ccc2ccccc2n1 | -1% | 50µM* | 27% | -9% | -44%
COc1ccccc1NC(=O)c1sc2ncn(Cc3ccc(C)cc3)c(=O)c2c1C | -3% | -2% | nt | -4% | 0.32µM*
CC(C)NC(=O)N1CC2(CCN(C(=O)c3ccncc3)CC2)C1 | nt | nt | -17% | nt | nt
CCCCC(=O)Nc1nc(-c2ccc(S(=O)(=O)N3CCOCC3)cc2)cs1 | 4% | 2% | ? | -10% | -21%
Cc1ccc(S(=O)(=O)/N=C2\C=C(NS(=O)(=O)c3ccccc3)C(=O)c3ccccc32)c(C)c1 | -8% | nt | 34% | nt | nt
